Bioassay records: PubChem BioAssay, National Center for Advancing Translational Sciences (NCATS)
Shown are actives, neighbours in structure and some others; about 8.3% of the full set was active somewhere.
Lassa entry inh: qHTS for Inhibitors of binding or entry into cells for Lassa Virus. Lassa virus pseudotype entry inhibition, cell reporter. Potency, µM (highest dose often 37.9 µM), usual class: inhibitors. 300,000 tested, 1.2% active; calls by dose curve; tested in HEK293 cells; further: nearly all actives have a fitted effect of over 50% in size
HCMV inh: qHTS Assay for inhibitors of the human cytomegalovirus (HCMV); 410,000 tested, 4.5% active; activity change, negative = inhibition, % at 57.5 µM; HFF cells, HCMV-luciferase reporter, 72 h; hits give low values; in the data active means activity change below about -60%; inconclusive means no clear call, values can overlap the other calls; inactive means above about -39%
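Luciferase read-out from HCMV-luciferase-infected HFFs (MOI 1 PFU/cell) 72 h post infection at 37C; compounds added after 16 h cell attachment; activity normalized between buffer-only basal and Salinomycin (10uM) inhibitor controls.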
HCV inh: qHTS Assay for Inhibitors of Hepatitis C Virus (HCV). 340,000 tested, 3.4% active. Potency, µM (doses to about 41.8 µM), usual class: inhibitors. Huh7.5.1 HCVcc-Cre infection, luciferase reporter, 44 h
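A cell-based infection assay in which seeded cells (1,000 per well) receive test compound after 4 h, are inoculated with HCVcc-Cre at approximately 0.5 moi, and are incubated 44 h before luminescence detection.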
MARV entry inh: qHTS for inhibitors of binding or entry into cells for Marburg Virus | Marburg virus pseudotyped entry inhibition, cell reporter | Potency, µM (series often up to 37.8 µM), hits mostly inhibitors | 300,000 tested, 1.8% active; calls by dose curve; tested in HEK293 cells
FMDV inh: High Throughput Screening for Foot and Mouth Disease Virus Antivirals | FMDV antiviral cell-based qHTS | Potency, µM (doses to about 57.9 µM), most hits filed as inhibitors | 410,000 tested, 1.2% active; calls by dose curve; tested in HEK293T cells; further: read-out not given here; nearly all actives have a fitted effect of over 45% in size
FBPA Giardia inh: qHTS Assay for Inhibitors of Fructose-1,6-bisphosphate Aldolase from Giardia Lamblia. 290,000 tested, 0.71% active. AID 2451, 2010. purified Giardia FBPA. Potency, µM (series often up to 59.6 µM), most hits filed as inhibitors; further: nearly all actives have a fitted effect of over 55% in size
Target sequence (A8B2U2 whole entry, looked up): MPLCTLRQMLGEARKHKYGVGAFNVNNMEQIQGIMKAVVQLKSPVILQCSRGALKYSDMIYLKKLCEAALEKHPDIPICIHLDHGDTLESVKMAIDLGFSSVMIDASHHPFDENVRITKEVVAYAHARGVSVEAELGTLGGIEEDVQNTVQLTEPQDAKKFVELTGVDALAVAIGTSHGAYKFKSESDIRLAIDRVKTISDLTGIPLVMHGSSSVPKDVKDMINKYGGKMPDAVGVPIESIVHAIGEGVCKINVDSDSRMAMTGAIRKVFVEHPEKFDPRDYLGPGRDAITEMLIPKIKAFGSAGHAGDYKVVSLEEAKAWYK
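40 nM FBPA preincubated 10 min at RT with compound (up to 57.5 uM final), then substrate plus GAPDH/TPI/NAD/arsenate coupling and diaphorase/resazurin added. Fluorescence read after 20 min at RT, 525/598 nm.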
Large screens that a line does not name were inactive; ! = not active in a repeat. Unless noted, the call rests on the fitted dose curve; in most records, active means well fitted curve in the direction sought with a large enough effect; inconclusive means small, poorly fitted or top-dose-only effect, or another doubt; inactive means no such curve, though single readings can be large; an effect the other way counts as inactive or inconclusive.

Cc1ccc(/C(O)=C2\C(=O)C(=O)N(Cc3ccco3)[C@@H]2c2cccs2)cc1	none (no result: Lassa entry inh, HCMV inh, HCV inh, FMDV inh, FBPA Giardia inh)
COC(=O)c1ccc(NC(=O)CC2C(=O)N(c3cccc(OC)c3)C(=O)N2Cc2cccs2)cc1 (centres undefined)	Lassa entry inh inconclusive (no result: HCV inh, MARV entry inh, FBPA Giardia inh)
Cc1cc(C)c2nc(Cl)c(CN(Cc3ccco3)C(=O)Nc3ccccc3C)cc2c1	Lassa entry inh inconclusive, HCMV inh -63, HCV inh inconclusive, MARV entry inh inconclusive (no result: FMDV inh)
Cc1[nH]n2c(=O)cc(C(C)C)nc2c1-c1ccccc1	MARV entry inh inconclusive
Cc1[nH]n2c(=O)cc(-c3ccc([N+](=O)[O-])cc3)nc2c1-c1ccccc1	Lassa entry inh inconclusive, HCV inh 10µM, MARV entry inh inconclusive (no result: FBPA Giardia inh)
COc1ccc(CCNc2cc(N3CCN(C(=O)c4ccc(C)cc4)CC3)ccc2[N+](=O)[O-])cc1OC	none (no result: HCMV inh, FMDV inh)
COC(=O)C1=C(C(=O)OC)[C@@H]2N(Cc3ccccc3)c3ccccc3[C@@]23C[C@@H](C(=O)OC)N(S(=O)(=O)c2ccc(C)cc2)C3=N1	none (no result: Lassa entry inh, HCMV inh, HCV inh, MARV entry inh, FMDV inh)
Cc1c(NC(=O)C(C)N2C(=O)C3C4C=CC(C4)C3C2=O)c(=O)n(-c2ccccc2)n1C (centres undefined)	HCMV inh -66 (no result: Lassa entry inh)
C[C@H](NC(=O)CSc1nc2c(cc1C#N)CN(C)CC2)c1ccccc1	none (no result: Lassa entry inh, HCMV inh, HCV inh, FMDV inh, FBPA Giardia inh)
Clc1ccc(/C(Cc2nc3ccccc3[nH]2)=N\Nc2ccccc2)cc1	Lassa entry inh inconclusive, HCV inh 11µM, MARV entry inh inconclusive
CCN(C1=NS(=O)(=O)c2ccccc21)N(CC)S(=O)(=O)c1ccc(C)cc1	HCMV inh -69, FMDV inh inconclusive (no result: Lassa entry inh, MARV entry inh)
COC(=O)c1sccc1NC(=O)c1cccc(F)c1	none (no result: FBPA Giardia inh)
CCN1/C(=C/c2ccc3cc(C)ccc3[n+]2CC)Sc2ccc3sccc3c21	HCV inh 3.5µM, FMDV inh 35µM (no result: Lassa entry inh, HCMV inh, MARV entry inh, FBPA Giardia inh)
O=C(N/N=C/C(Br)=C\c1ccccc1)c1n[nH]c2c1CCC2	Lassa entry inh inconclusive, HCMV inh -79, HCV inh inconclusive, MARV entry inh inconclusive
COc1cc(OC)c(NC(=O)Cn2c(=O)cc(C(F)(F)F)c3c(C)nn(C)c32)cc1Cl	none (no result: HCV inh, MARV entry inh, FBPA Giardia inh)
CC(=O)N(CCC(c1ccco1)C(C)C)Cc1ccc(Cl)cc1 (centres undefined)	Lassa entry inh 10µM
C=C(C(=O)c1ccccc1)C(C(=C)C(=O)c1ccccc1)c1ccc(OC)cc1	HCMV inh -99.8, HCV inh 3.55µM, FMDV inh 28.2µM (no result: Lassa entry inh, MARV entry inh)
COc1cccc(NC(=O)CSc2nnc(NC(=O)NC3CCCCC3)s2)c1	Lassa entry inh inconclusive (no result: HCV inh, MARV entry inh, FBPA Giardia inh)
Cc1ccc(CN2CC(C(=O)N3CCN(c4ccccc4O)CC3)CC2=O)cc1 (centres undefined)	Lassa entry inh 11µM, HCV inh inconclusive, FMDV inh inconclusive (no result: FBPA Giardia inh)
Cc1ccc(S(=O)(=O)Nc2c(C)n(C)n(-c3ccccc3)c2=O)cc1	Lassa entry inh inconclusive, HCMV inh -98!
COCCN(Cc1cc2cc(C)cc(C)c2nc1Cl)C(=O)Nc1ccccc1	HCV inh inconclusive
CCN(CCCCOC(=O)c1ccc(OC)c(OC)c1)[C@@H](C)Cc1ccc(OC)cc1	MARV entry inh inconclusive (no result: Lassa entry inh, HCMV inh, HCV inh, FMDV inh)
CC(C)=CCC/C(C)=C/C=C/C1=CC2(C)CC1(C)C(/C=C(\C)CCC=C(C)C)CC2=O (centres undefined)	MARV entry inh inconclusive (no result: Lassa entry inh, HCMV inh, HCV inh, FMDV inh)
CCOc1ccc(C2NC(=O)NC(C)=C2C(=O)OCc2ccccc2)cc1 (centres undefined)	FMDV inh inconclusive
CCOC(=O)c1cccc(Nc2ncnc3ccc(C)cc23)c1	HCV inh 25.1µM, MARV entry inh inconclusive, FMDV inh inconclusive
CCc1nn2c(=O)cc(N3CCN(c4cc(C)nc5ccccc45)CC3)nc2s1	none (no result: Lassa entry inh, HCMV inh, MARV entry inh, FMDV inh)
CCOc1cc(/C=N/NC(N)=O)cc(Br)c1OCC(=O)Nc1cccc2ccccc12	HCV inh 18µM, FMDV inh inconclusive
CS(=O)(=O)Nc1cccc(-c2cncnc2NCc2cccs2)c1	none (no result: Lassa entry inh, HCMV inh, HCV inh, MARV entry inh)
COc1ccc(N(C(=O)CCl)C(C(=O)NCCc2ccccc2)c2cccs2)cc1 (centres undefined)	Lassa entry inh inconclusive, HCMV inh -100, HCV inh 5.6µM, MARV entry inh inconclusive, FMDV inh 16µM
Nc1ccccc1C(=O)NC(=O)Nc1ccc(Oc2ncc(Br)cn2)c(Cl)c1	Lassa entry inh inconclusive, HCMV inh -87.3 (no result: FBPA Giardia inh)
Cc1cccc(Nc2ncnc3ccc(Br)cc23)c1	HCMV inh -60.5, MARV entry inh inconclusive
CN(C)CCNc1ccc(CO)c2oc3ccc(O)cc3c(=O)c12	Lassa entry inh inconclusive, HCMV inh -99.1, HCV inh inconclusive, MARV entry inh inconclusive (no result: FBPA Giardia inh)
CC(=O)C1CCC2C3CC=C4CC(SC(=N)N)CCC4(C)C3CCC12C (centres undefined)	Lassa entry inh inconclusive, HCV inh inconclusive, MARV entry inh 11.2µM (no result: FBPA Giardia inh)
CCNC(=O)C1(C)CCN1CCS(=O)(=O)c1ccc(C)cc1 (centres undefined)	HCMV inh -102.5 (no result: Lassa entry inh, HCV inh, MARV entry inh, FBPA Giardia inh)
C/C(=N\Nc1nc(N)cc(Cl)n1)c1ccc(F)cc1	HCV inh inconclusive (no result: Lassa entry inh, MARV entry inh)
Cc1c(N=C2N=C(NC(=O)c3cccs3)c3ccccc32)c(=O)n(-c2ccccc2)n1C	Lassa entry inh inconclusive, HCV inh 10µM, MARV entry inh inconclusive, FMDV inh inconclusive
Clc1ccc(/C=C/c2nc3ccccc3[nH]2)c(Cl)c1	Lassa entry inh 10.3µM, HCV inh inconclusive, MARV entry inh inconclusive
C=CCOC(/C=C/c1ccccc1)CC (centres undefined)	none (no result: Lassa entry inh, HCMV inh, HCV inh, MARV entry inh, FMDV inh)
Cc1[nH]n2c(=O)cc(C(C)(C)C)nc2c1-c1ccccc1	Lassa entry inh 10µM, HCMV inh -62, HCV inh 10µM, MARV entry inh inconclusive
Cc1cnc(NC(=O)C(C)(C)n2cc(-c3ccc4c(c3)OCCO4)cn2)s1	none (no result: Lassa entry inh, HCV inh, MARV entry inh, FMDV inh, FBPA Giardia inh)
CSCC[C@H](NC(=O)[C@H](CC(C)C)N(C)C(=O)[C@@H]1CCCN1C(=O)[C@H](Cc1ccccc1)NC(=O)[C@H](Cc1ccccc1)NC(=O)CCC(C)N)C(=O)O (some centres undefined)	none (no result: Lassa entry inh, HCMV inh, HCV inh, MARV entry inh, FMDV inh)
CC1Cc2cc(S(=O)(=O)NCCc3ccc(Cl)cc3)ccc2N1C(=O)C1CCC1 (centres undefined)	none (no result: HCV inh, MARV entry inh, FBPA Giardia inh)
CCOC(=O)c1c(C)[nH]c(CCC(=O)Nc2ccc(N(CC)CC)cc2C)c1C	Lassa entry inh inconclusive (no result: HCV inh, MARV entry inh, FBPA Giardia inh)
OC(CN1CCN(C(c2ccccc2)c2ccccc2)CC1)c1ccc(Br)cc1 (centres undefined)	HCV inh inconclusive (no result: Lassa entry inh, MARV entry inh)
CN1CCCC(CC2c3ccccc3Sc3ccccc32)C1 (centres undefined)	HCV inh 2.82µM, FMDV inh 39.8µM (no result: Lassa entry inh, MARV entry inh, FBPA Giardia inh)
CCNC(=O)c1ccc2c(c1)S(=O)(=O)c1ccccc1C2=O	none
CC(C)(C)OC(=O)N1CCC(c2c(C(=O)N3CCN(c4ncccn4)CC3)cnn2-c2ccc(F)cc2)CC1	none (no result: HCV inh, MARV entry inh, FBPA Giardia inh)
Cc1c(C(c2ccc(C(=O)O)cc2)c2c(C)n(C)n(-c3ccccc3)c2=O)c(=O)n(-c2ccccc2)n1C	Lassa entry inh inconclusive, HCV inh 3.5µM
